Experimental data reported in the supplement of paper PMC11732987, “Enantioselective OTUD7B fragment discovery through chemoproteomics screening and high-throughput optimisation” (Communications Chemistry, 2025).

Tests used:
Assay in all cases: log2 ratio of Biotin-Ahx-Ub-VS probe labelling (fragment/DMSO); higher = less target engagement (more negative = stronger competition), active = hit call of the paper (q ≤ 0.05, log2 ratio ≤ -1)
Conditions in all cases: compound concentration: 200 uM; treatment time: 3 h
[1] = biological target: T1, OTUD6B (UniProt Q8N6M0)
T1 sequence (whole entry): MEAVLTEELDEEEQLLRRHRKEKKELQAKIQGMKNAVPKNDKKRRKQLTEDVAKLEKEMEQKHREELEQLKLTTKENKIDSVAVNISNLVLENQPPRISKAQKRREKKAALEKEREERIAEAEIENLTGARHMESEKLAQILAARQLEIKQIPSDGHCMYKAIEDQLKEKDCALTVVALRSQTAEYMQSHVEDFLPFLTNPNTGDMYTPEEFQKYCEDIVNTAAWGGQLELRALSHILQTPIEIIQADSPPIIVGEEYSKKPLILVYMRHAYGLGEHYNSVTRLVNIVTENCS
Method in brief: (§1)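 HEK293T lysate (495 µg per sample, in Tris/CHAPS/IGEPAL buffer with protease inhibitors) was treated in triplicate with fragment at 200 µM or with DMSO for 3 h. It was then treated with Biotin-Ahx-Ub-VS (0.5 µM final) for 1 h. Labelled DUBs were NeutrAvidin-enriched, digested with LysC and trypsin, and run by diaPASEF LC-MS/MS. Spectronaut label-free quantities were global-median-normalised. Values are average log2 ratios fragment/DMSO by unpaired t-test, using proteins with ≥2 unique peptides.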

[2] = biological target: T2, OTUD7B (UniProt Q6GQQ9)
T2 sequence (whole entry): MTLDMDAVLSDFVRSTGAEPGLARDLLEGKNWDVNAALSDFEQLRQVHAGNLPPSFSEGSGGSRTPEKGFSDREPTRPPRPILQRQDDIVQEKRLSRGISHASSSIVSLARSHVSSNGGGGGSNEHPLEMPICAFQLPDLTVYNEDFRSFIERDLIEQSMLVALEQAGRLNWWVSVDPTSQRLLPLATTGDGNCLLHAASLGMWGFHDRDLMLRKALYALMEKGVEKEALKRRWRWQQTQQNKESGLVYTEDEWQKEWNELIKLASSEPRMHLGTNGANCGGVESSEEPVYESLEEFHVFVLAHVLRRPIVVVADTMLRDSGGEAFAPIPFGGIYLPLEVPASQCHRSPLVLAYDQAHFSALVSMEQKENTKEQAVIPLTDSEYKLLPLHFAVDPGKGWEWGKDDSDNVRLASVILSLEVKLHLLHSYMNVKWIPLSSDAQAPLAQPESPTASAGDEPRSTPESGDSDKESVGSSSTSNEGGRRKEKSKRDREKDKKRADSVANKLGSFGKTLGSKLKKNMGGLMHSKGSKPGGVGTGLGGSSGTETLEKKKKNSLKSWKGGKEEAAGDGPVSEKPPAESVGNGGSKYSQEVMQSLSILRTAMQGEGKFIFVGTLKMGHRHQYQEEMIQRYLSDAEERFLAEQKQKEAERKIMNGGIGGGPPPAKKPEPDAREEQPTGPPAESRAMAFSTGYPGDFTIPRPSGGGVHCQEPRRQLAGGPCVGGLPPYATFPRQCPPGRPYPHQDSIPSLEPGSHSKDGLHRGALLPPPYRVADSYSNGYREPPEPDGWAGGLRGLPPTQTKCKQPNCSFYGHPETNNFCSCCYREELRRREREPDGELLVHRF
Method in brief: as §1

[3] = biological target: PRPF8 (UniProt Q6P2Q9)
Method in brief: as §1

[4] = biological target: T3, PSMD7 (UniProt P51665)
T3 sequence (whole entry): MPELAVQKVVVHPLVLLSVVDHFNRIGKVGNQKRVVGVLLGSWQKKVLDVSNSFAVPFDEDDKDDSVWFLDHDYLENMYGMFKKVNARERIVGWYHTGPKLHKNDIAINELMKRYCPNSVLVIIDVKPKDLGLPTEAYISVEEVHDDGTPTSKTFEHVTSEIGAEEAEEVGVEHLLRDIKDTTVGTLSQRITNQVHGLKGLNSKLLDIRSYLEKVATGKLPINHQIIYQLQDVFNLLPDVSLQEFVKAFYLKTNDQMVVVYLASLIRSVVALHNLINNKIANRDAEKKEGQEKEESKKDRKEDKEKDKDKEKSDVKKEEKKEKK
Method in brief: as §1

[5] = biological target: UCHL1 (UniProt P09936)
Sequence of UCHL1 (P09936 whole entry, looked up): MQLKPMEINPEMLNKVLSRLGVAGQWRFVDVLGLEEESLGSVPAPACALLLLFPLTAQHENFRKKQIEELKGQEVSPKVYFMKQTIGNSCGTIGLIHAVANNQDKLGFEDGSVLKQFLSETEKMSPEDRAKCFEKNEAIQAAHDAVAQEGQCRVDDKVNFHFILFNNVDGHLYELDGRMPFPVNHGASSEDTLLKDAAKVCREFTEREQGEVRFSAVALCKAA
Method in brief: as §1

[6] = biological target: T4, UCHL3 (UniProt P15374)
T4 sequence (whole entry): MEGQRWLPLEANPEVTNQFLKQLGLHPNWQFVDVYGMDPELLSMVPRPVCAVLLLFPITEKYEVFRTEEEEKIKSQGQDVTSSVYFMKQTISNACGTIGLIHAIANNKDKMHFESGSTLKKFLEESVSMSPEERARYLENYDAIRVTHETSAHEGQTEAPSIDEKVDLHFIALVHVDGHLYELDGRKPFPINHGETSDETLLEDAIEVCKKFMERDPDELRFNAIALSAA
Method in brief: as §1

[7] = biological target: T5, UCHL5 (UniProt Q9Y5K5)
T5 sequence (whole entry): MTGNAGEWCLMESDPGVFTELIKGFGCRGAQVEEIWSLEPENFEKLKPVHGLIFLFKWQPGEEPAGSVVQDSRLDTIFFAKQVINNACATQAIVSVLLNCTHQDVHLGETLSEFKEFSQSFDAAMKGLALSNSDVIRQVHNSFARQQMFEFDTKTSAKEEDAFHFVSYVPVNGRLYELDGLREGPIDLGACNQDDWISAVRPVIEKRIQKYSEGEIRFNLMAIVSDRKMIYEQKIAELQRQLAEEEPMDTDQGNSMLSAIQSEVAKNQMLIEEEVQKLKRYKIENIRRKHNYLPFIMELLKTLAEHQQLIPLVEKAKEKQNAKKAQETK
Method in brief: as §1

[8] = biological target: USP10 (UniProt Q14694)
Sequence of USP10 (Q14694 whole entry): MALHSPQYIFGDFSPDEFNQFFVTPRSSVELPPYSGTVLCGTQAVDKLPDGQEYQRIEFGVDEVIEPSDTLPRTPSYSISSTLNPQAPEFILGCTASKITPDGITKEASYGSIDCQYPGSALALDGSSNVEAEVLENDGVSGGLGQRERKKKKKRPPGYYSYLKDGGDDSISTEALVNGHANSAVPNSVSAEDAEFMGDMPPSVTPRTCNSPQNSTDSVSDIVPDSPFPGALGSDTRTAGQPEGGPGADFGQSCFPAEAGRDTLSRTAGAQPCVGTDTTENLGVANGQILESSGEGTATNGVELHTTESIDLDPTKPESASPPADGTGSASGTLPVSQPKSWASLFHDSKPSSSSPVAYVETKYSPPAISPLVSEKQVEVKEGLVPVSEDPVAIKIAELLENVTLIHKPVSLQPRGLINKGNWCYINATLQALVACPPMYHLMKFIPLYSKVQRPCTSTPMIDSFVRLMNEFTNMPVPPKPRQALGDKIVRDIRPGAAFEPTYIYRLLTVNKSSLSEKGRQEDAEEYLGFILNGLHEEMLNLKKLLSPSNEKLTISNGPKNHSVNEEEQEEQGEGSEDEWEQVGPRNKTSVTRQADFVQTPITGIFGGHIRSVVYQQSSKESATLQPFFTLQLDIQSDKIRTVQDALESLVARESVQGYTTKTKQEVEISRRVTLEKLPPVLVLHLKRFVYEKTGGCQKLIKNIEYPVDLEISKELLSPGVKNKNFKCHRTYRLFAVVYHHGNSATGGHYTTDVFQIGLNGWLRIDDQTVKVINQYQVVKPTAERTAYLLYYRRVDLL
Method in brief: as §1

[9] = biological target: T6, USP15 (UniProt Q9Y4E8)
T6 sequence (whole entry): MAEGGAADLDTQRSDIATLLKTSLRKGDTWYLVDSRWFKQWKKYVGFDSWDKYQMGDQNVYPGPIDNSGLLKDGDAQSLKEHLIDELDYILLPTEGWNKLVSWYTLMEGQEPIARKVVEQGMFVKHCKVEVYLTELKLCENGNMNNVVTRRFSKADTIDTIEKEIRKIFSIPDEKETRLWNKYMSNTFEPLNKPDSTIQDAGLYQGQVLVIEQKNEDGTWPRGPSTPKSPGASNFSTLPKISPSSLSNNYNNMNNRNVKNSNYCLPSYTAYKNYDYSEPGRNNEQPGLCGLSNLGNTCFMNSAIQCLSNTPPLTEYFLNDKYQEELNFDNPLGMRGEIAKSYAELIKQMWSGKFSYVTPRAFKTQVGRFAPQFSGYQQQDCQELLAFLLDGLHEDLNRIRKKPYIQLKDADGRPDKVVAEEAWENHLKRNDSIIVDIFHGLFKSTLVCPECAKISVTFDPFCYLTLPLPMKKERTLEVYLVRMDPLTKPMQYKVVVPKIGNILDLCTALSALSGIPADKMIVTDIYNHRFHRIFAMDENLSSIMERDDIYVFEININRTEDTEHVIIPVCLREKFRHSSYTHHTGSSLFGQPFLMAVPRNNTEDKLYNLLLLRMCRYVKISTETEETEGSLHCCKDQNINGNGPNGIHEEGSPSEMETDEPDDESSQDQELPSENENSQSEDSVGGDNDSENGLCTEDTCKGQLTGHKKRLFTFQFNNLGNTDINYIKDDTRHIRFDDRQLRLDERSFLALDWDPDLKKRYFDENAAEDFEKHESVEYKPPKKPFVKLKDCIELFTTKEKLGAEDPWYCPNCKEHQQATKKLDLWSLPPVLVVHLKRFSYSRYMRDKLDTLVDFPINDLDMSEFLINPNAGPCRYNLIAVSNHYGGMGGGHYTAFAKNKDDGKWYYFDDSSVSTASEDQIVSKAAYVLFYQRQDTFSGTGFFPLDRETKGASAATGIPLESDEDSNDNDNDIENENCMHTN
Method in brief: as §1

[10] = biological target: USP16 (UniProt Q9Y5T5)
Sequence of USP16 (Q9Y5T5 whole entry, looked up): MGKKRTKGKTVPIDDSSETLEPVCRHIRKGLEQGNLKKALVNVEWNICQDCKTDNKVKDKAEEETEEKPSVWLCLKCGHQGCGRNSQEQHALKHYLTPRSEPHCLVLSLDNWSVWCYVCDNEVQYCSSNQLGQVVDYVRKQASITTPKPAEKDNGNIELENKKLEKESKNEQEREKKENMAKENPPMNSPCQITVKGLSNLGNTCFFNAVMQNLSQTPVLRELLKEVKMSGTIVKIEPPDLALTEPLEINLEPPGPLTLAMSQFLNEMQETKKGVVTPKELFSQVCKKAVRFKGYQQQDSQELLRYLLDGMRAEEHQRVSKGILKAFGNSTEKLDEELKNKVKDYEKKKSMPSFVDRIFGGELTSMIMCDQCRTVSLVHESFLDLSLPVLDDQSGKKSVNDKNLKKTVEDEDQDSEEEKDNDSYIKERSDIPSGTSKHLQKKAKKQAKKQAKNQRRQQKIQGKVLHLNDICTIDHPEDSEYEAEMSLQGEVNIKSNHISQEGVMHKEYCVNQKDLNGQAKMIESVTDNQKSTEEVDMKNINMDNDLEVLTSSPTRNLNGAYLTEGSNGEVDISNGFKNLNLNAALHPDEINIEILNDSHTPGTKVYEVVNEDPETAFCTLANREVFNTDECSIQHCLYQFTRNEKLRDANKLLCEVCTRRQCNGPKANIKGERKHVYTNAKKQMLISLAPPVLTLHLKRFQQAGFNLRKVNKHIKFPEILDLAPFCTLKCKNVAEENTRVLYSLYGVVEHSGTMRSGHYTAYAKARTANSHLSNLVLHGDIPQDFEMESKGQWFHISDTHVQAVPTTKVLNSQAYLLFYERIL
Method in brief: as §1

Measured: log2 ratio of Biotin-Ahx-Ub-VS probe labelling

O=C(CCl)N1CCC(S(=O)(=O)c2ccc(F)cc2)CC1
inactive: [1] -0.129 | [2] -0.758 | [3] -0.03 | [4] -0.129 | [6] 0.498 | [7] -0.128 | [8] -0.175 | [9] -0.327 | [10] 0.341
active: [5] -1.14
